From PubChem BioAssay (NCI)
The panel holds about 79,000 compounds, 15% with a hit somewhere; the sample as a whole holds those more often. Active and inactive are the calls of the source. No stated cut-off is given here; in the data, active means growth inhibition above about 70%; inactive means the rest. Where a SMILES comes first, the peptide text is derived from it. The star is where a group is joined. Boc = CC(C)(C)OC(=O)*; tBu = CC(C)(C)*

Experiments:
[1] = NCI Yeast Anticancer Drug Screen. Data for the rad50 strain (AID 155);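 further: 0% = growth of vehicle-only cultures of the same strain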; settings: S. cerevisiae rad50 strain growth inhibition; at 50.0 µM; hits give high values
Procedure, shortened: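 Relative growth inhibition (compound vs vehicle) was measured in yeast with a defined repair-gene alteration.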

[2] = NCI Yeast Anticancer Drug Screen. Data for the mec2-1 strain (AID 157); settings: S. cerevisiae mec2-1 strain, at 50.0 µM, hits give high values
Procedure, shortened: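 Vehicle-treated cultures served as reference for growth inhibition of compound-exposed mec2-1 yeast.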

[3] = NCI Yeast Anticancer Drug Screen. Data for the sgs1 mgt1 strain (AID 161);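 further: 0% = growth of cultures given vehicle only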; settings: S. cerevisiae sgs1 mgt1 strain, at 50.0 µM, hits give high values
Procedure, shortened: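 Genetically altered yeast, compound exposure, growth inhibition relative to vehicle.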

[4] = NCI Yeast Anticancer Drug Screen. Data for the cln2 rad14 strain (AID 165);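 further: 0% = growth equal to vehicle treated cultures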; settings: S. cerevisiae cln2 rad14 strain, at 50.0 µM, hits give high values
Procedure, shortened: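 Each compound was tested on cln2 rad14 yeast. Inhibition of growth was calculated against vehicle-exposed controls.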

[5] = NCI Yeast Anticancer Drug Screen. Data for the bub3 strain (AID 167); settings: S. cerevisiae bub3 mutant strain, at 50.0 µM, hits give high values
Procedure, shortened: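 Screening used yeast with an engineered genetic alteration affecting cell cycle control. Compound-exposed cultures were compared with vehicle cultures, and reduced growth was taken as inhibition.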

[6] = NCI Yeast Anticancer Drug Screen. Data for the mlh1 rad18 strain (AID 175); settings: S. cerevisiae mlh1 rad18 strain growth inhibition; at 50.0 µM; hits give high values
Procedure, shortened: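 Vehicle-treated cultures served as the reference for growth inhibition in a yeast strain carrying DNA damage repair alterations exposed to each compound.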

Measured: growth inhibition

COC(=O)CCOc1ccc(C)cc1
inactive: [1] 28.2% | [2] 12.9% | [3] 6.6% | [4] 10.3% | [5] -5.85% | [6] -21.9%

O=C(c1ccccc1)c1cc(Cl)ccc1N1C(=O)C=CC1=O
active: [1] 99.2% | [2] 99.7% | [3] 99.7% | [4] 99.2% | [5] 99% | [6] 99.5%

Cc1c(CO)[n+](=O)c2ccccc2n1[O-]
inactive: [1] 30.4% | [2] 12.6% | [3] 0.45% | [4] -22.6% | [5] 3.4% | [6] 21.7%

O=C(CCCn1ccnc1[N+](=O)[O-])NCCn1cnc([N+](=O)[O-])c1
inactive: [1] 8.9% | [2] 29.6% | [3] 5.2% | [4] 5.75% | [5] -9.4% | [6] 61%

O=C(O)CS/C(=N\S(=O)(=O)c1ccccc1)Nc1cccc(Cl)c1
inactive: [1] -2.85% | [2] -24.9% | [3] 19.1% | [4] 12% | [5] 5.45% | [6] -7.85%

Brc1ccc(/C=C/c2ccnnc2)cc1
inactive: [1] 41.5% | [2] 33.8% | [3] 34.6% | [4] 25.5% | [5] 47.7% | [6] 34.4%

C=CCCCCCCCCC(=O)NCC1CCCCO1 (stereo not given)
inactive: [1] 2.8% | [2] -0.5% | [3] 67.6% | [4] -1.35% | [5] 10.1% | [6] 58.1%

CC(=O)O[C@]12CCCCCC1C1(O)C(O)CCCC[C@H]12 (stereo not given in full)
inactive: [1] 10.2% | [2] -23.6% | [3] -21.2% | [4] 4.45% | [5] -10.3% | [6] -16.4%

CC(=O)n1c(N)nc2ccccc21
inactive: [1] 21.3% | [2] -2.85% | [3] 6.95% | [4] 3.4% | [5] 1.45% | [6] 28.8%

Cc1ccc(OC(=O)NC(C)(C)C)cc1
inactive: [1] 0.8% | [2] -18.9% | [3] 11.2% | [4] -35.1% | [5] 11.8% | [6] -12.5%

CSc1ccccc1N1C(=O)CSC1=S
inactive: [1] -7.8% | [2] 4.4% | [3] 41.5% | [4] 19.1% | [5] -4.1% | [6] 22.2%

C(=N/N=C(/C(=N/N=C/c1ccccc1)c1ccccc1)c1ccccc1)\c1ccccc1
inactive: [1] 26.6% | [2] 5% | [3] 33.3% | [4] 8.4% | [5] 11.9% | [6] 5.45%

Cc1ccc(N=NC2Sc3nc4ccccc4n3C2=O)cc1 (stereo not given)
inactive: [1] -7.1% | [2] 9.75% | [3] -0.7% | [4] -35.5% | [5] 16.3% | [6] 13.2%

Cc1cc(Cc2cccc3ccccc23)nc2c1ccc1ccccc12
inactive: [1] 0.85% | [2] -11.2% | [3] 12.2% | [4] 11% | [5] -13.9% | [6] 17.6%

COc1ccc(CCCCC(=O)O)cc1
inactive: [1] -12.1% | [2] -3.4% | [3] -0.65% | [4] -2.7% | [5] -7.55% | [6] -9.1%

O=C(c1ccccc1)C1C(c2ccccc2)C=CC(c2ccccc2)C1C(=O)c1ccccc1 (stereo not given)
inactive: [1] -18.4% | [2] -11.3% | [3] -9% | [4] -4.55% | [5] 3.2% | [6] -22.6%

O=C(NCC(CC(NC(=O)c1ccccc1)C(=O)O)NC(=O)c1ccccc1)c1ccccc1 (stereo not given)
inactive: [1] -20.5% | [2] -4.85% | [3] -11.4% | [4] 16% | [5] -5.9% | [6] 0.9%

CC(OC(C)(C)C)C(NC(=O)C(N)CCCCNC(=O)OC(C)(C)C)C(=O)NC(Cc1ccccc1)C(=O)O (stereo not given) (H-Lys(Boc)-Thr(tBu)-Phe-OH; configuration not given here)
inactive: [1] -37.3% | [2] -11.6% | [3] -39.4% | [4] -14.8% | [5] -5% | [6] -15%

O=C1CCN2CCC(=O)c3c2c(cc2ccccc32)N1
inactive: [1] 6.25% | [2] -15.8% | [3] -4.45% | [4] 10.3% | [5] -12.7% | [6] -12.6%

CC/C=C(\C)C(C#N)(CC)C(=O)OCC (stereo not given)
inactive: [1] 4.65% | [2] -12.7% | [3] -4.6% | [4] 2.75% | [5] -20.4% | [6] 9.2%
